# According to publication PMC11024108:
# Key:
# Histone H4 = Histone H4 (UniProt P62805); assay: cross-link between two proteins; cross-linking mass spectrometry
# [1] = biological target: Actin, alpha cardiac muscle 1 (UniProt P68033); assay: as above
# Coronin-2B = biological target: T1, Coronin-2B (UniProt Q8BH44); assay: as above
# T1 sequence: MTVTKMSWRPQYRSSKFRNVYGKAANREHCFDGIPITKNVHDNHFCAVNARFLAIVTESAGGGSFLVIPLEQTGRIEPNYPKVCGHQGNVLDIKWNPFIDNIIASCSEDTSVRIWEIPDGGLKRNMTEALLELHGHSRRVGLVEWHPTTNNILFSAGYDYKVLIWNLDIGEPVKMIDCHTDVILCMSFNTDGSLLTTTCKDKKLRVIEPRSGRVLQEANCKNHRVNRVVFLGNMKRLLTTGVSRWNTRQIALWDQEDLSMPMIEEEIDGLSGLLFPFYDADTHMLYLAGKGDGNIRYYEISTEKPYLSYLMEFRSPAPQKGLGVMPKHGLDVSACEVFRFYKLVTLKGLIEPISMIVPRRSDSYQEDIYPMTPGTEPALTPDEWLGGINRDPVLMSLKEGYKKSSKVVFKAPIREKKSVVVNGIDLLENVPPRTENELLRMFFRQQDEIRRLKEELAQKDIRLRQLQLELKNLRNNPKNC
# Myosin-10 = Myosin-10 (UniProt Q61879); assay: as above
# [2] = biological target: T2, Phosphatase and actin regulator 1 (UniProt Q2M3X8); assay: as above
# T2 sequence: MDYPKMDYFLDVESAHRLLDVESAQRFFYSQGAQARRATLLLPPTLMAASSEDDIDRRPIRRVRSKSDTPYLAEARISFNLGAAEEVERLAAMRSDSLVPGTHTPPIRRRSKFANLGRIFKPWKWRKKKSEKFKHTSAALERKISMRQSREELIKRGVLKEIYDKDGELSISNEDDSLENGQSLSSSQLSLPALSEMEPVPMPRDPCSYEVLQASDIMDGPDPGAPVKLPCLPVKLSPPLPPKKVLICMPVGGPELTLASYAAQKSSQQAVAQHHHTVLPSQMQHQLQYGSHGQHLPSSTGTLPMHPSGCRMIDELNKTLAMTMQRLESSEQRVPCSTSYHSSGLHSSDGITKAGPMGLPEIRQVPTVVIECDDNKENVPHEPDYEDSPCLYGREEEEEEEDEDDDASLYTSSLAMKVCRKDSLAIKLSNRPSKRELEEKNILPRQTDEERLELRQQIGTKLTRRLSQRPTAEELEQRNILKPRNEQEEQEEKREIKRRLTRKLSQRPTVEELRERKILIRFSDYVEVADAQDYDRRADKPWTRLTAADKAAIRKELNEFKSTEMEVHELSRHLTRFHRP
# Synaptopodin = biological target: T3, Synaptopodin (UniProt Q8CC35); assay: as above
# T3 sequence: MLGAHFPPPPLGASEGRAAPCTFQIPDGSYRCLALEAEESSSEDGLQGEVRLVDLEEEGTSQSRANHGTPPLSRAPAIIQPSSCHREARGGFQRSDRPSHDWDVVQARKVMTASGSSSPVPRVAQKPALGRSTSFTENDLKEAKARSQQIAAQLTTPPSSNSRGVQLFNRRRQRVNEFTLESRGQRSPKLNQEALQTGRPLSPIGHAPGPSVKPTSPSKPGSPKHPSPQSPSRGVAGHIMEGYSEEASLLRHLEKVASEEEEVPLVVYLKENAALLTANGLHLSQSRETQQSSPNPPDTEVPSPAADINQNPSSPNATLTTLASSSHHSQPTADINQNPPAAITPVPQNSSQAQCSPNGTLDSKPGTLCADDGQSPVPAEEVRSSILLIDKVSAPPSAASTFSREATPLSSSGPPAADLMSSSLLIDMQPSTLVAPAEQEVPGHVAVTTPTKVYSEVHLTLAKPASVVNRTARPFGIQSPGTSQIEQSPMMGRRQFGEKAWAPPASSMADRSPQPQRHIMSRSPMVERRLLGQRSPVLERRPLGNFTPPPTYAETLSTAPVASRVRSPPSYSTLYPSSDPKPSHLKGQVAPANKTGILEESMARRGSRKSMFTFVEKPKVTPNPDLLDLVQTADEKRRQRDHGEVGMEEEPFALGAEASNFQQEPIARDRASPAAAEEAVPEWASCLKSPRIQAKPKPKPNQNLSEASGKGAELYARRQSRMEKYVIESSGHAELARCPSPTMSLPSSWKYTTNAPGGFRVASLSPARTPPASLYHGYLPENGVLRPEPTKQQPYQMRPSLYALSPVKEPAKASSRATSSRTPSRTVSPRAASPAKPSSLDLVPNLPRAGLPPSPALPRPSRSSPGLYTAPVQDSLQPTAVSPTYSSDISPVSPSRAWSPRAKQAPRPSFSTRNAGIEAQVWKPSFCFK
# Tropomodulin-2 = biological target: T4, Tropomodulin-2 (UniProt Q9JKK7); assay: as above
# T4 sequence: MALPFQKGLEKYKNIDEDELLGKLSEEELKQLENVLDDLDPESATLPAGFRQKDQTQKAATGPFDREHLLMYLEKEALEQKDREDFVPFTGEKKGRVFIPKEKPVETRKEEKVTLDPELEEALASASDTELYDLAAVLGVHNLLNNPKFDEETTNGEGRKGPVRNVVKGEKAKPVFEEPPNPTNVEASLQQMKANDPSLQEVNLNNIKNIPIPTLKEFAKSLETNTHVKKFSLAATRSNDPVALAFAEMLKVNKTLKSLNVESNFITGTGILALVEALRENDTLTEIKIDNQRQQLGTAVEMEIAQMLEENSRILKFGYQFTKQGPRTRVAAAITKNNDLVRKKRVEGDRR
# Twinfilin-1 = Twinfilin-1 (UniProt Q91YR1); assay: as above
# Twinfilin-2 = biological target: T5, Twinfilin-2 (UniProt Q9Z0P5); assay: as above
# T5 sequence: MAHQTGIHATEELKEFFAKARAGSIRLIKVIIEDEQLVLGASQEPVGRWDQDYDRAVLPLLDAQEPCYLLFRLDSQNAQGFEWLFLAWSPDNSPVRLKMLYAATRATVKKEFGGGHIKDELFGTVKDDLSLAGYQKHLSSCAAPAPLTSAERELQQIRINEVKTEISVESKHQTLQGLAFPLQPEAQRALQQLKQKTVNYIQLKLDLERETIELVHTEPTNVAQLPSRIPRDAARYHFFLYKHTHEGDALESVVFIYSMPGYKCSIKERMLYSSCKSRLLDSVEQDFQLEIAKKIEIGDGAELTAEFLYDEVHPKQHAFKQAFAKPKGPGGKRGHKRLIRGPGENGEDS
# Unconventional myosin-Va = Unconventional myosin-Va (UniProt Q99104); assay: as above
# Histone H1.2 = Histone H1.2 (UniProt P16403); assay: as above
# Histone H1.2, sequence (P16403 whole entry): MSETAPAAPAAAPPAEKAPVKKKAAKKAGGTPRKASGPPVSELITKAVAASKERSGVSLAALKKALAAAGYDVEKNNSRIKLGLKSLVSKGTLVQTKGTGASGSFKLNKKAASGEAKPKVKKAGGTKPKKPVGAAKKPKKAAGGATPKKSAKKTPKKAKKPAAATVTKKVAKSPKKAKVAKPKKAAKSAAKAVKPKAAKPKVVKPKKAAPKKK
# [3] = biological target: Large ribosomal subunit protein eL20 (UniProt Q02543); assay: as above
# [4] = biological target: T6, Serine/arginine-rich splicing factor 7 (UniProt Q16629); assay: as above
# T6 sequence: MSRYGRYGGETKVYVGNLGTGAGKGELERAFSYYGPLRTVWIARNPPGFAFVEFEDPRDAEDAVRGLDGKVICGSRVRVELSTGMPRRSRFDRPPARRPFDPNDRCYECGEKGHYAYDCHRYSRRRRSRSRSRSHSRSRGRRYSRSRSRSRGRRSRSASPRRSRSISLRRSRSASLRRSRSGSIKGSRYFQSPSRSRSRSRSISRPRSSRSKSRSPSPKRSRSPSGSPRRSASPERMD
# [5] = biological target: Small ribosomal subunit protein eS8 (UniProt P62241); assay: as above
# Histone H2B type 1-M = Histone H2B type 1-M (UniProt Q99879); assay: as above
# [6] = biological target: Complex III assembly factor LYRM7 (UniProt Q5U5X0); assay: cross-linking mass spectrometry
# [7] = biological target: Malate dehydrogenase, mitochondrial (UniProt P40926); assay: cross-linking mass spectrometry
# [8] = biological target: Elongation factor 1-alpha 1 (UniProt P68104); assay: cross-linking mass spectrometry
# Histone H2B type 1-C/E/G = Histone H2B type 1-C/E/G (UniProt Q6ZWY9); assay: cross-linking mass spectrometry
# [9] = biological target: Large ribosomal subunit protein uL11 (UniProt P30050); assay: cross-linking mass spectrometry
# [10] = biological target: Large ribosomal subunit protein uL11m (UniProt Q9Y3B7); assay: cross-linking mass spectrometry
# [11] = biological target: Large ribosomal subunit protein uL5 (UniProt P62913); assay: cross-linking mass spectrometry
# [12] = biological target: Leucine-rich repeat-containing protein 59 (UniProt Q96AG4); assay: cross-linking mass spectrometry
# [13] = biological target: Poly(A) RNA polymerase, mitochondrial (UniProt Q9NVV4); assay: cross-linking mass spectrometry
# [14] = biological target: Ribosome-binding protein 1 (UniProt Q9P2E9); assay: cross-linking mass spectrometry
# [15] = biological target: Small ribosomal subunit protein uS15 (UniProt P62301); assay: cross-linking mass spectrometry
# [16] = biological target: Small ribosomal subunit protein eS27 (UniProt Q6ZWU9); assay: cross-link between two proteins; cross-linking mass spectrometry
# [17] = biological target: MICOS complex subunit MIC60 (UniProt Q16891); assay: as above
# [18] = biological target: Cytochrome c oxidase assembly factor 7 (UniProt Q96BR5); assay: mass-spectrometry hit list; affinity purification or IP with mass spectrometry; cross-linking mass spectrometry
# [19] = biological target: Mitochondrial fission 1 protein (UniProt Q9CQ92); assay: cross-link between two proteins; cross-linking mass spectrometry
# Mitochondrial fission 1 protein, sequence (Q9CQ92 whole entry): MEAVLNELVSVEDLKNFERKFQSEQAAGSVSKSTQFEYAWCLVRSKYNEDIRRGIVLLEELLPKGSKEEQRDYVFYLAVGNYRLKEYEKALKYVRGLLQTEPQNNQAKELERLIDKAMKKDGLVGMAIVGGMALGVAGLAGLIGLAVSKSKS
# [20] = biological target: Plasma membrane calcium-transporting ATPase 2 (UniProt Q9R0K7); assay: as above
# Plasma membrane calcium-transporting ATPase 2, sequence (Q9R0K7 whole entry): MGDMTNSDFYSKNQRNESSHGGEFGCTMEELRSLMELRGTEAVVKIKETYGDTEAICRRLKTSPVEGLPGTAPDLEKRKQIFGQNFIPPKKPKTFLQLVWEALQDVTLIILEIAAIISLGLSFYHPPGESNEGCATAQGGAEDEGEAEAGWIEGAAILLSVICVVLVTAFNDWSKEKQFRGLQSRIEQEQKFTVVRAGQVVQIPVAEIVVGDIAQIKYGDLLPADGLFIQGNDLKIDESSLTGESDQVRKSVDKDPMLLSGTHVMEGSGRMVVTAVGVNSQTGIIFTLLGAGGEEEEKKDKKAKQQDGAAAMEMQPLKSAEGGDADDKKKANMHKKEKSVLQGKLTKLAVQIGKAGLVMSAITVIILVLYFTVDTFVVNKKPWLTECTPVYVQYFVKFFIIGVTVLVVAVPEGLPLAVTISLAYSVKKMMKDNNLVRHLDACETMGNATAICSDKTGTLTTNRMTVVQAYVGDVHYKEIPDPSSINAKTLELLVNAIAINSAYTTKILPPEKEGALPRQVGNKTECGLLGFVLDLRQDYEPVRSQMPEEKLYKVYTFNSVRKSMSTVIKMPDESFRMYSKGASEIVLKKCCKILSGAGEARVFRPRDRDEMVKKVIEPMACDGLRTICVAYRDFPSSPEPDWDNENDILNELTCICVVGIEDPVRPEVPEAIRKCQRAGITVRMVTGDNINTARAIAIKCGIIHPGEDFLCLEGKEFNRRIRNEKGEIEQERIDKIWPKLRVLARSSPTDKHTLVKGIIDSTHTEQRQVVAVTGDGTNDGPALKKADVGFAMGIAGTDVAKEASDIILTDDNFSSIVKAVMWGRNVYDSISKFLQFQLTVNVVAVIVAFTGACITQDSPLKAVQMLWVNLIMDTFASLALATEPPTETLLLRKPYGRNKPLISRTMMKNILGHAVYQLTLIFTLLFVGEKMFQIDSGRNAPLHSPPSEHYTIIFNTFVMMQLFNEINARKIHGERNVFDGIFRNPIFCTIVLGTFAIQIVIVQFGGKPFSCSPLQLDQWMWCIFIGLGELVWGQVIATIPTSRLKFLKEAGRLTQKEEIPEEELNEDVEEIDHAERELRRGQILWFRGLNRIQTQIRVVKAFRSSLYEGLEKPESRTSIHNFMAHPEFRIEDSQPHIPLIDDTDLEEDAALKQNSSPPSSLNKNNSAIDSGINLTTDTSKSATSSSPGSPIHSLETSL
# Protein piccolo = Protein piccolo (UniProt Q9QYX7); assay: as above
# [21] = biological target: Ragulator complex protein LAMTOR4 (UniProt Q0VGL1); assay: as above
# [22] = biological target: Ras-related C3 botulinum toxin substrate 1 (UniProt P63000); assay: as above
# [23] = biological target: Small ribosomal subunit protein RACK1 (UniProt P68040); assay: as above
# [24] = biological target: Small ribosomal subunit protein eS19 (UniProt Q9CZX8); assay: as above
# Ras-related protein Rab-14, Q91V41, sequence (Q91V41 whole entry): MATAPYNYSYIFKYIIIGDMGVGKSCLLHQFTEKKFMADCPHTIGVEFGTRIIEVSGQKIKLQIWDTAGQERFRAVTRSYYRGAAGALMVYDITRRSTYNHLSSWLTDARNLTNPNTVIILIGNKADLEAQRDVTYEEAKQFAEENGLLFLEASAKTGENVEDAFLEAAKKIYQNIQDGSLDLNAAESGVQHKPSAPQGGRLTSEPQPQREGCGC
# Dynein light chain 2, cytoplasmic, Q9D0M5, sequence (Q9D0M5 whole entry): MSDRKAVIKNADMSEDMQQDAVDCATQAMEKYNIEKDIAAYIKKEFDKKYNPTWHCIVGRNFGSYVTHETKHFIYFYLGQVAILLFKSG
substance,measurement,setting,value
"Histone H2B type F-S, P57053",listed as a hit,Histone H4,yes
"Actin, cytoplasmic 1, P60710",listed as a hit,[1],yes
same,listed as a hit,Coronin-2B,yes
same,listed as a hit,Myosin-10,yes
same,listed as a hit,[2],yes
same,listed as a hit,Synaptopodin,yes
same,listed as a hit,Tropomodulin-2,yes
same,listed as a hit,Twinfilin-1,yes
same,listed as a hit,Twinfilin-2,yes
same,listed as a hit,Unconventional myosin-Va,yes
"Histone H1.4, P10412",listed as a hit,Histone H1.2,yes
same,listed as a hit,[3],yes
same,listed as a hit,[4],yes
same,listed as a hit,[5],yes
"Histone H4, P62805",listed as a hit,Histone H2B type 1-M,yes
"Acyl carrier protein, mitochondrial, O14561",listed as a hit,[6],yes
same,listed as a hit,[7],yes
"Actin, cytoplasmic 2, P63261",listed as a hit,[8],yes
"Histone H3.3, P84244",listed as a hit,Histone H2B type 1-C/E/G,yes
"Elongation factor 2, P13639",listed as a hit,[9],yes
"Large ribosomal subunit protein mL53, Q96EL3",listed as a hit,[10],yes
"Small ribosomal subunit protein uS19, P62841",listed as a hit,[11],yes
"Large ribosomal subunit protein uL2, P62917",listed as a hit,[12],yes
"Leucine-rich PPR motif-containing protein, mitochondrial, P42704",listed as a hit,[13],yes
"Large ribosomal subunit protein uL1, P62906",listed as a hit,[14],yes
"Small ribosomal subunit protein eS7, P62082",listed as a hit,[15],yes
same,listed as a hit,[16],yes
"Adenylate kinase 2, mitochondrial, P54819",listed as a hit,[17],yes
same,listed as a hit,[18],yes
"Ras-related protein Rab-14, Q91V41",listed as a hit,[19],yes
P62204,listed as a hit,[20],yes
"Dynein light chain 2, cytoplasmic, Q9D0M5",listed as a hit,Protein piccolo,yes
"Ragulator complex protein LAMTOR5, O43504",listed as a hit,[21],yes
"Ras-related C3 botulinum toxin substrate 3, P60763",listed as a hit,[22],yes
"Small ribosomal subunit protein uS3, P62908",listed as a hit,[23],yes
"Small ribosomal subunit protein uS9, P14131",listed as a hit,[24],yes
